Hits are enriched below; roughly 21% of the tested compounds scored in any of these assays.
NS1 inh = blocks influenza NS1 protein function. Potency, µM (series often up to 46.1 µM), for inactives: top-dose activity, positive = more growth. 270,000 compounds, 0.4% hits; calls by dose curve; further: potency means the concentration at half of the fitted maximal effect; actives are rising curves; nearly all actives have a fitted effect of over 50% in size
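A cell-based growth assay was used: compounds that relieve NS1-induced slow growth of budding yeast raise OD600. Assay medium was yeast nitrogen base with ammonium sulphate and -URA supplement, pH 6.0, with 2% galactose.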
Pf growth 96h = P. falciparum growth inhibition at 96 hour, primary screen for plastid delayed-death inhibitors; P. falciparum luciferase reporter growth, 96 h; AID 504834; 320,000 compounds, 6.9% hits; Potency, µM (doses to about 28.7 µM), inactives show at the highest dose activity change, negative = inhibition, most hits filed as inhibitors; further: potency means the concentration at half of the fitted maximal effect; on the % scale 0 is the no-effect control and ±100 the full control effect
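Plates of compound plus infected erythrocytes (2% hematocrit, 0.05% parasitemia final) incubate 96 hours, 37 C, 5% CO2. Detection reagent added; reduced luminescence from the parasites' luciferase reporter flags inhibition.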
Shiga toxin inh = inhibitors of Shiga toxin in Vero cells; inhibition, % at 38.7 µM; Vero cells, Shiga toxin protein synthesis inhibition reporter; AID 2315; 290,000 compounds, 9.2% hits; in the data active means inhibition mostly above about 28%, no sharp cut-off; inactive means mostly below about 43%; further: 0% is about no effect
Cycloheximide cs = counter-screen hit for Shiga toxin inhibitors, cycloheximide; cell reporter, cycloheximide protein synthesis inhibition counterscreen; max response, %; 300,000 compounds, 12% hits; in the data active means max response mostly above about 13%, no sharp cut-off; inactive means mostly below about 14%; further: read at 38.3 µM for the half of the compounds with a filed dose; 0% is about no effect
Pf growth 48h = inhibits P. falciparum growth in the first generation, 48 h | P. falciparum luciferase growth in erythrocytes, 48 h | Potency, µM (top dose mostly 28.7 µM), for the others: at the highest dose activity change, negative = inhibition, most hits filed as inhibitors | 310,000 compounds, 5.9% hits | AID 504832; further: potency means the concentration at half of the fitted maximal effect; on the % scale 0 is the no-effect control and ±100 the full control effect
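Firefly luciferase activity from engineered P. falciparum reports growth; inhibitors lower the luminescent signal. Cultures contained 2% hematocrit erythrocytes at 0.1% final parasitemia.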
SARS PLP yeast = inhibitors of SARS-CoV papain-like protease in yeast | S. cerevisiae expressing SARS-CoV PLpro, growth rescue | Potency, µM (titrated, usually from 32.9 µM), for the others: at the highest dose activity, positive = growth rescue, hits mostly activators | 330,000 compounds, 0.19% hits | AID 485353; calls by dose curve; further: potency means the concentration at half of the fitted maximal effect; 0% is about no effect; nearly all actives have a fitted effect of over 55% in size
Numbers without * were called inactive; u = inconclusive; x = not tested or not shown; [ ] = remark or other dose. Unless noted, the call rests on the fitted dose curve; in most records, active means well fitted inhibition curve with a large enough effect; inconclusive means small, poorly fitted or top-dose-only effect, or another doubt; inactive means no such curve, though single readings can be large or run the other way.

SMILES	NS1 inh	Pf growth 96h	Shiga toxin inh	Cycloheximide cs	Pf growth 48h	SARS PLP yeast
COc1ccc(C)cc1NC(=O)c1c(C)nn(Cc2ccccc2)c1Cl	-9.6%	u	-9.1	-2.7	-22.5%	-16.1%
Cc1ccc(CN2CCNC(=O)C2CC(=O)NCCCn2ncc3ccccc32)o1 (stereo not drawn)	4.1%	u	-8.9	-2.2	9.9%	1.1%
COc1ccc([C@@H](C)NC(=O)c2ccc3oc(C(C)C)nc3c2)cc1	-14.7%	0.657µM*	73.9*	50.0*	46.8%	x
O=C(CN1CCC(NC(=O)c2ccco2)CC1)Nc1ccccc1C(F)(F)F	-0.4%	u	-5.2	1.1	-20.8%	-0.4%
CN(C)S(=O)(=O)c1cccc(NC(=O)c2ccc3nccnc3c2)c1	-1.6%	-10.0%	44.1	19.7*	23.1%	-0.3%
CCCCCCNC(=O)N[C@H](Cc1ccc(O)cc1)C(=O)NCCC[C@H]1CN2C(=NC[C@H]2CCC)N1CC1CCC1	-51.3%	2.94µM*	17.0	-1.7	7.38µM*	-1.2%
Cc1ccc(OCC(=O)Nc2ccccc2C(N)=O)cc1	2.0%	u	x	34.8*	175.7%	-2.7%
CC(C)COCC1CC2(CC(C)C(=O)CC2=O)C(=O)O1 (stereo not drawn)	5.2%	x	-10.1	-1.5	11.0%	4.2%
N#CC1=C2SC=C(c3ccc(Br)cc3)N2CCCC1=O	x	244.3%	118.0*	43.6*	155.3%	-3.4%
Cc1ccccc1Nc1nc(N)nc(CSc2nnnn2C)n1	x	229.2%	117.8*	48.4*	175.8%	-7.3%
COc1ccc(/C(C)=N/NC(=O)CNC(=O)COc2ccccc2)c(OC)c1	10.7%	2.2%	-4.3	-1.6	4.1%	3.9%
NC(=O)c1ccccc1NC(=O)COc1ccc(Cl)cc1	-9.3%	177.4%	90.4*	28.9*	107.9%	-2.5%
CCOC(=O)CNC(=O)CSc1nc(C)cc(C)c1C#N	u	x	-9.3	5.4	x	-7.1%
O=C(NNc1ccccc1Br)C(O)(c1cccc(C(F)(F)F)c1)c1cccc(C(F)(F)F)c1	0.6%	2.33µM*	-4.4	-2.6	2.62µM*	-5.2%
CC(=O)Nc1ccc(NC(=O)CCn2nnc3ccccc32)cc1	-5.3%	-3.4%	16.5	10.1	9.28µM*	-1.0%
O=C(/C=C/c1ccco1)Nc1ccccc1N1CCCC1	x	u	40.5	11.9*	23.7%[5.75 µM]	-1.9%
COc1ccc(OC)c(S(=O)(=O)N2CCN(c3ccccc3OC)CC2)c1	-7.2%	-10.2%	-3.3	-1.3	8.2%	-1.0%
COc1cccc(OCCCn2cc(/C=C3/C(=N)N4C=C(C)SC4=NC3=O)c3ccccc32)c1	4.4%	u	50.5*	19.1*	u	6.4%
COc1nc(NCCc2ccc(OC)c(OC)c2)nc(Nc2ccccc2)n1	-30.6%	u	x	54.4*	u	-1.2%
O=C1CSC(c2cn(-c3ccccc3)nc2-c2cccs2)N1Cc1ccccc1 (stereo not drawn)	5.1%	2.1%	-16.1	0.4	x	6.6%
CC(=O)N1N=C(c2cccnc2)CC1c1ccccc1O (stereo not drawn)	-4.6%	u	-4.3	0.8	2.6%	-0.9%
COc1ccc(C)cc1Nc1n[n+](-c2ccccc2)c(-c2ccc(C(=O)O)cc2)s1	21.9%	2.33µM*	-3.9	-4.2	17.6%	-0.2%
NS(=O)(=O)c1ccc(N/N=C/c2ccc3c(c2)OCO3)c([N+](=O)[O-])c1	2.8%	43.8%	7.2	11.6	8.7%	0.5%
CCCCCC1CCC(c2ccc(C(N)=O)cc2)CC1 (stereo not drawn)	4.1%	2.94µM*	-17.0	-2.4	1.1%	-1.5%
COC(=O)C1=C(c2ccc(OCc3ccccc3)cc2)C[C@@H]2CC[C@H]1N2C(=O)NCc1ccc(OC)c(OC)c1	x	u	x	x	u	0.7%
SMILES	NS1 inh	Pf growth 96h	Shiga toxin inh	Cycloheximide cs	Pf growth 48h	SARS PLP yeast
Cc1ccc(S(=O)(=O)N2CCOCC2)cc1C(=O)NC(=S)N1CC(C)OC(C)C1 (stereo not drawn)	-7.2%	u	5.1	0.7	-11.2%	-0.4%
Cn1c(O)c(C=Nc2ccc(Br)cc2)sc1=O	x	114.4%	80.4*	45.4*	50.9%	-0.9%
COc1ccc(COC(=O)c2ccc(N3CCCC3=O)cc2)cc1F	-14.1%	-25.4%	83.8	4.7	0.0%	-6.7%
Cc1nc2c(-c3ccccc3)c[nH]n2c(=O)c1Cc1ccccc1	x	60.3%	121.1*	61.6*	105.1%	-4.6%
COc1cc(NC(=O)CCCNC(=O)c2ccc(Cl)cc2)cc(OC)c1OC	-4.2%	-12.0%	19.7	-2.7	4.1%	0.9%
Clc1cccc(Nc2c3c(nc4ncnn24)CCC3)c1	-4.4%	-28.8%	-10.1	-4.0	9.28µM*	-3.1%
O=C(Nc1ncccc1O)c1ccc2ccccc2c1	-11.2%	u	-19.9	8.2	-4.1%	1.9%

Screening results as filed in PubChem BioAssay.
